Laboratory results taken from PubChem BioAssay (NCATS).
Results filed as inconclusive are left out. Unmarked numbers belong to inactive results. Activity calls are given as the source filed them. Calls come from the whole dose curve; as a rule, active = well fitted cell-killing curve with a large enough effect; inconclusive = small, poorly fitted or top-dose-only effect, or effect the other way; inactive = no such curve, though single readings can be large or run the other way.

assay: Quantitative High-Throughput drug screen in 47 multiple myeloma cell lines against the NCATS MIPE library collection: MMM1_PLB cell viability assay (AID 1918976); settings: MMM1 myeloma cells viability, CellTiter-Glo, 48 h; series mostly up to 45.8 µM; viability (% of control): at the top concentration; note: nearly all actives have a fitted effect of over 35% in size
Text: PI: Beverly A. Mock Ph.D.
Laboratory of Cancer Biology and Genetics,
Center for Cancer Research, National Cancer Institute,
National Institute of Health, Bethesda, Maryland
Drug resistance and disease progression are common in multiple myeloma (MM) patients, underscoring the need for new therapeutic combinations. […] We hypothesized that effective combinations would reduce MYC expression and enhance p16 activity. […] These preclinical data identify potentially useful drug combinations for evaluation in drug-resistant MM and reveal potential mechanisms of combined drug sensitivity.
Described herein is the primary MIPE qHTS used to cherrypick compounds. Validated compounds were then further tested for potential synergistic activiy.
[1] Peat TJ, Gaikwad SM, Dubois W, Gyabaah-Kessie N, Zhang S, Gorjifard S, Phyo Z, Andres M, Hughitt VK, Simpson RM, Miller MA, Girvin AT, Taylor A, Williams D, D'Antonio N, Zhang Y, Rajagopalan A, Flietner E, Wilson K, Zhang X, Shinn P, Klumpp-Thomas C, McKnight C, Itkin Z, Chen L, Kazandijian D, Zhang J, Michalowski AM, Simmons JK, Keats J, Thomas CJ, Mock BA. Drug combinations identified by high-throughput screening promote cell cycle transition and upregulate Smad pathways in myeloma. Cancer Lett. 2023 Aug 1;568:216284. doi: 10.1016/j.canlet.2023.216284. Epub 2023 Jun 24. PMID: 37356470; PMCID: PMC10408729.
SEQUENCE No. (e.g., 1, 2, 3, etc.); […] (e.g., Cells, Incubation, Reagent, etc.); VALUE and DESCRIPTION.
1; Cells; 5 uL; white, solid bottom 1536-well Greiner assay plate.
2; Compounds; 23 nL; Kalypsis pin tool (Wako USA) equipped with a 1536-well pin head to transfer to the assay plates.
3; Incubation; 48 hours; 37C incubation.
4; Reagent;5uL; CellTiter Glo (Promega).
5; Detector; 425V; Luminescence; Viewlux PerkinElmer.
NOTES (numbers refer to Sequence numbers above)
1. The cell-based screening methods employed in this study were like those previously published. Briefly, the corresponding myeloma cell lines were screened in 1,536-well plates with 500 cells, 5-uL per well for inhibition of cell viability (assessed by measuring ATP levels with CellTiterGlo).
2. NCATS MIPE 4.0 library of approved and investigational drugs were added using the Kalypsis pin tool. Wells treated with DMSO only for 100% viability and media only for 0% viability were used as controls.
3. The assay plates were covered and incubated for 48 hours in a 37C, 5% CO2 incubator with controlled humidity.
4. After 48 hours, CellTilter-GloTM luminescent substrate mix (Promega) reagent was added to the assay plate and plates we incubated for 5 min at room temperature.
5. Signal was measured as median relative luminescence units on a ViewLux (PerkinElmer) multiplate reader.
[1] Heske CM, Davis MI, Baumgart JT, Wilson K, Gormally MV, Chen L, Zhang X, Ceribelli M, Duveau DY, Guha R, Ferrer M, Arnaldez FI, Ji J, Tran HL, Zhang Y, Mendoza A, Helman LJ, Thomas CJ. Matrix Screen Identifies Synergistic Combination of PARP Inhibitors and Nicotinamide Phosphoribosyltransferase (NAMPT) Inhibitors in Ewing Sarcoma. Clin Cancer Res. 2017 Dec 1;23(23):7301-7311. doi: 10.1158/1078-0432.CCR-17-1121. Epub 2017 Sep 12. PMID: 28899971; PMCID: PMC6636827.
Potency is the fitted concentration of half-maximal effect.

SMILES | Potency | viability (% of control) [%]
Cc1nc(-c2ccc(OCC(C)C)c(C#N)c2)sc1C(=O)O | 6.62 µM (active) | 
CNC[C@H](O)c1ccc(O)c(O)c1 | 6.79 µM (active) | 
CC(C)Oc1ccc2c(=O)c(-c3ccccc3)coc2c1 | 18.7 µM (active) | 
O=C(NCCO[N+](=O)[O-])c1cccnc1 |  | 113
Cc1c(C(=O)NN2CCCCC2)nn(-c2ccc(Cl)cc2Cl)c1-c1ccc(Cl)cc1 | 20.9 µM (active) | 
Cc1cccc(CN2CCN(C(c3ccccc3)c3ccc(Cl)cc3)CC2)c1 (stereo not given) | 20.9 µM (active) | 
CC(=O)N1CCN(c2ccc(OC[C@H]3CO[C@](Cn4ccnc4)(c4ccc(Cl)cc4Cl)O3)cc2)CC1 | 23.5 µM (active) | 
CC(C)c1ccc2c(c1)c(SC(C)(C)C)c(CC(C)(C)C(=O)O)n2Cc1ccc(Cl)cc1 | 2.64 µM (active) | 
CC[C@]1(O)C[C@H]2CN(CCc3c([nH]c4ccccc34)[C@@](C(=O)OC)(c3cc4c(cc3OC)N(C=O)[C@H]3[C@@](O)(C(=O)OC)[C@H](OC(C)=O)[C@]5(CC)C=CCN6CC[C@]43[C@@H]65)C2)C1 | 1.05 µM (active) | 
COc1cc2c(cc1OC)C1CC(=O)C(CC(C)C)CN1CC2 (stereo not given) | 20.9 µM (active) | 
NNc1nncc2ccccc12 | 20.9 µM (active) | 
O=c1cc(N2CCOCC2)oc2c(-c3ccccc3)cccc12 | 18.7 µM (active) | 
COC1=C(OC)C(=O)C(CCCCCCCCCCO)=C(C)C1=O | 20.9 µM (active) | 
N[C@@H](Cc1cc(I)c(Oc2cc(I)c(O)c(I)c2)c(I)c1)C(=O)O | 2.96 µM (active) | 
Oc1ccc(OCc2ccccc2)cc1 | 5.9 µM (active) | 
Cc1cc(O)c2c(c1)C(=O)c1cc(O)cc(O)c1C2=O | 18.7 µM (active) | 
CN(C)c1ccc(O)c2c1C[C@H]1C[C@H]3[C@H](N(C)C)C(=O)C(C(N)=O)=C(O)[C@@]3(O)C(=O)C1=C2O | 18.7 µM (active) | 
CC(=O)O[C@H]1C(=O)[C@@]2(C)C([C@H](OC(=O)c3ccccc3)[C@]3(O)C[C@H](OC(=O)[C@H](O)[C@@H](NC(=O)c4ccccc4)c4ccccc4)C(C)=C1C3(C)C)[C@]1(OC(C)=O)CO[C@@H]1C[C@@H]2O (stereo not given in full) | 14.8 µM (active) | 
O=Nc1c(-c2c(O)[nH]c3cc(Br)ccc23)[nH]c2ccccc12 | 20.9 µM (active) | 
COc1cc(Nc2c(C#N)cnc3cc(OCCCN4CCN(C)CC4)c(OC)cc23)c(Cl)cc1Cl | 20.9 µM (active) | 

SMILES | Potency | viability (% of control) [%]
CN(C)c1ccc2nc3ccc(=[N+](C)C)cc-3sc2c1 | 5.26 µM (active) | 
COc1c2occc2cc2ccc(=O)oc12 | 1.32 µM (active) | 
Cc1cc(=O)oc2cc(O)ccc12 | 0.296 µM (active) | 
CCCCc1ccc2nc(NC(=O)OC)[nH]c2c1 | 3.32 µM (active) | 
Nc1cccc2c1CN(C1CCC(=O)NC1=O)C2=O (stereo not given) | 0.429 µM (active) | 
O=c1c(O)c(-c2cc(O)c(O)c(O)c2)oc2cc(O)cc(O)c12 | 18.7 µM (active) | 
CCCCCCCCOc1ccccc1C(=O)Nc1ccc(C(=O)OCC[N+](C)(CC)CC)cc1 | 16.6 µM (active) | 
O=C(CCc1ccc(O)cc1)c1c(O)cc(O)cc1O | 0.132 µM (active) | 
COc1c(O)cc2c(c1O)[C@@H]1O[C@H](CO)[C@@H](O)[C@H](O)[C@H]1OC2=O | 2.35 µM (active) | 
O=C(O)c1cccc(-c2noc(-c3ccccc3F)n2)c1 | 2.35 µM (active) | 
CC(=O)NC[C@H]1CN(c2ccc(N3CCOCC3)c(F)c2)C(=O)O1 | 4.69 µM (active) | 
O=c1ccc2ccc(O)c(O)c2o1 | 7.43 µM (active) | 
Clc1ccc(C(Cn2ccnc2)OCc2ccc(Sc3ccccc3)cc2)c(Cl)c1 (stereo not given) | 23.5 µM (active) | 
N=C(N)c1ccc2cc(OC(=O)c3ccc(N=C(N)N)cc3)ccc2c1 | 0.935 µM (active) | 
Cc1cc(C2CCCCC2)n(O)c(=O)c1 | 14.8 µM (active) | 
COC(=O)N[C@H](C(=O)N[C@@H](Cc1ccccc1)[C@@H](O)CN(Cc1ccc(-c2ccccn2)cc1)NC(=O)[C@@H](NC(=O)OC)C(C)(C)C)C(C)(C)C | 6.62 µM (active) | 
COc1cc(C(C)=O)ccc1OCCCN1CCC(c2noc3cc(F)ccc23)CC1 | 18.7 µM (active) | 
CN1C(C(=O)Nc2ccccn2)=C(O)c2sccc2S1(=O)=O | 2.35 µM (active) | 
CCOC(=O)C1=C(O)C(=O)N(Cc2ccccc2)C1 | 1.66 µM (active) | 
Cc1cc(Cl)ccc1OCCCC(=O)NO | 2.64 µM (active) | 
